Assay results: PubChem BioAssay (NCI)
This is part of a sample that, as a whole, favours compounds with a hit. Of some 79,000 tested, about 15% had one in any assay. Rule as the data show it: active = growth inhibition above about 70%; inactive = the rest. Where a SMILES comes first, the peptide text is derived from it. [ ]: non-standard residue; d: D form. The star is where a group is joined. ξ: configuration not given here. dThr(3ξ) = CC(O)[C@@H](N)C(=O)O; dNMeL = CN[C@H](CC(C)C)C(=O)O; OBn = c1ccc(CO*)cc1; ξLac = CC(O)C(=O)O

Key:
[1] = NCI Yeast Anticancer Drug Screen. Data for the rad50 strain (AID 155);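 also: 0% = growth of vehicle-only cultures of the same strain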; conditions: S. cerevisiae rad50 strain growth inhibition; at 50.0 µM; active compounds read high
Method in brief: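 A DNA repair-deficient yeast mutant serves as the test organism; compound-induced growth inhibition is calculated against vehicle-treated cells.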

[2] = NCI Yeast Anticancer Drug Screen. Data for the mec2-1 strain (AID 157); conditions: S. cerevisiae mec2-1 strain, at 50.0 µM, active compounds read high
Method in brief: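 Compounds were applied to mec2-1 yeast cells. Their growth was then compared with that of vehicle-treated cultures to give growth inhibition.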

[3] = NCI Yeast Anticancer Drug Screen. Data for the sgs1 mgt1 strain (AID 161);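 also: 0% = growth of cultures given vehicle only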; conditions: S. cerevisiae sgs1 mgt1 strain, at 50.0 µM, active compounds read high
Method in brief: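 This yeast growth screen uses a strain with defined DNA-repair lesions; compound-treated growth is compared with vehicle-treated growth.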

[4] = NCI Yeast Anticancer Drug Screen. Data for the cln2 rad14 strain (AID 165);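 also: 0% = growth equal to vehicle treated cultures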; conditions: S. cerevisiae cln2 rad14 strain, at 50.0 µM, active compounds read high
Method in brief: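 Strain: cln2 rad14 yeast, altered in cell cycle control and DNA damage repair. Read-out: growth inhibition vs vehicle.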

[5] = NCI Yeast Anticancer Drug Screen. Data for the bub3 strain (AID 167); conditions: S. cerevisiae bub3 mutant strain, at 50.0 µM, active compounds read high
Method in brief: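 Inhibition values come from growth of compound-treated mutant yeast normalised to vehicle-treated controls.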

[6] = NCI Yeast Anticancer Drug Screen. Data for the mlh1 rad18 strain (AID 175); conditions: S. cerevisiae mlh1 rad18 strain growth inhibition; at 50.0 µM; active compounds read high
Method in brief: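 A repair-deficient yeast strain is exposed to test compound, and growth is scored relative to vehicle-treated controls.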

Measured: growth inhibition

O=C1Cc2c(-c3cccs3)cc(-c3ccccc3)nc2-c2ccccc2N1
inactive: [1] 0% | [2] -3.9% | [3] 3.4% | [4] 18.2% | [5] -4.75% | [6] 7.85%

C[CH2][Sn]([CH2]C)([O]C(=O)c1ccc2c(c1)OC(C)(C)O2)[O]C(=O)c1ccc2c(c1)OC(C)(C)O2
inactive: [1] 51.3% | [2] 52.1% | [3] 4.7% | [4] 41.4% | [5] 14% | [6] -2.7%

COc1ccc(-c2c(C#N)c(O)n(NS(=O)(=O)c3ccc(C)cc3)c(=O)c2C#N)cc1
inactive: [1] 12.1% | [2] 37% | [3] 33% | [4] 20.8% | [5] 28.5% | [6] 37.5%

CCOC(=O)/C(C#N)=C\Nc1ccc(C)cc1
inactive: [1] -0.85% | [2] -26.6% | [3] -7.95% | [4] -2.55% | [5] -12.1% | [6] -8.75%

NNC(=O)c1ccccc1F
inactive: [1] -19.6% | [2] -19.4% | [3] -16.3% | [4] -4.7% | [5] -10.2% | [6] -19.2%

CC(=O)CC(=O)Nc1cc(C)c(NC(=O)CC(C)=O)cc1C
inactive: [1] 26.2% | [2] 26.6% | [3] 31.1% | [4] 7.55% | [5] 38.8% | [6] 30.6%

CC1CCC(C(C)C)C(OC(=O)N/N=C/N(C)C)C1 (stereo unspecified)
inactive: [1] 1.65% | [2] 17.2% | [3] 4.4% | [4] 20% | [5] -0.95% | [6] 25.1%

O=C(OCC(O)C(O)C(O)C(SCc1ccccc1)SCc1ccccc1)c1ccc([N+](=O)[O-])cc1 (stereo unspecified)
inactive: [1] 23.6% | [2] 3.1% | [3] 31.6% | [4] 20.4% | [5] -1% | [6] 5.85%

CC(=O)OCC1OC(OC(C)=O)C(NS(=O)(=O)Cc2ccccc2)C(OC(C)=O)C1OC(C)=O (stereo unspecified)
inactive: [1] 10.5% | [2] 17.4% | [3] 13.7% | [4] -1.35% | [5] -1.2% | [6] 20.4%

O=C(O)Cc1ccc(-c2ccccc2)[nH]1
inactive: [1] 3.35% | [2] -14.7% | [3] 3.25% | [4] -25.8% | [5] -17.1% | [6] -12%

c1ccc2c(c1)Cc1c(-c3ccncc3)n[nH]c1-2
inactive: [1] 48.8% | [2] 33% | [3] 41.6% | [4] 10.3% | [5] 19.3% | [6] 60.1%

Cc1ccc(S(=O)(=O)N(c2c(F)cc(C#N)cc2F)S(=O)(=O)c2ccc(C)cc2)cc1
inactive: [1] 51.7% | [2] 6.35% | [3] 32.8% | [4] 30.1% | [5] 2.6% | [6] 31.6%

CCCC(C)OC(=O)Nc1cccc(O)c1 (stereo unspecified)
inactive: [1] -2.3% | [2] -10.9% | [3] -5.3% | [4] -10.9% | [5] -21.5% | [6] -5.05%

CC(=O)c1cc(C)oc1C
inactive: [1] -5.1% | [2] -8.25% | [3] -12.8% | [4] -32.1% | [5] 2.8% | [6] 12.9%

O=C1OC(=O)C2C3CC(C4OC34)C12 (stereo unspecified)
inactive: [1] -12.2% | [2] 29.3% | [3] -3.55% | [4] -20.8% | [5] -9.9% | [6] 4.05%

CCCCC/C(C)=C(\C#N)C(=O)OC
inactive: [1] -5.4% | [2] -29.1% | [3] -19.2% | [4] -15.3% | [5] -34% | [6] -27.4%

NCC1CC1
inactive: [1] 19.1% | [2] -2.25% | [3] 9.75% | [4] 8.65% | [5] -11.8% | [6] 14.7%

O=[N+]([O-])c1ccc(OC2OC(CO)C(O)C(O)C2O)cc1 (stereo unspecified)
inactive: [1] 31.2% | [2] -0.45% | [3] -4.7% | [4] 5.1% | [5] 24% | [6] 10.2%

COc1ccc2c(-c3cc4ccccc4o3)cc(=O)oc2c1
inactive: [1] -6.4% | [2] -16.9% | [3] -21.3% | [4] 2% | [5] 3% | [6] -31.9%

CNC(=O)NC1C(CO)OC2OC(C)(C)OC21 (stereo unspecified)
inactive: [1] 6.5% | [2] 5.25% | [3] 10.4% | [4] -35.3% | [5] -9.85% | [6] 2.55%

Cc1ccc(/C=N/NC2=NCCN2)s1
inactive: [1] -0.4% | [2] 8% | [3] 4.35% | [4] 8.15% | [5] -5.05% | [6] 9.75%

Cc1c(Cl)ccc2c1NC(=O)C2(O)CC(=O)c1ccccc1 (stereo unspecified)
inactive: [1] 10.1% | [2] -3.95% | [3] 35.9% | [4] 7.15% | [5] -18.8% | [6] 30.3%

C[n+]1ccc(/C(C#N)=N/O)cc1
inactive: [1] -16.4% | [2] -39.9% | [3] -20.6% | [4] 20.6% | [5] -25.8% | [6] -28.9%

CC(=O)N/N=C/c1ccc(C)cc1
inactive: [1] 6.6% | [2] -1.3% | [3] -11.1% | [4] -0.9% | [5] -11.8% | [6] 1.75%

O=C(N/N=C/c1ccccc1)C1CC1
inactive: [1] 9.35% | [2] -10.2% | [3] 10.2% | [4] 8% | [5] 9.35% | [6] 1.85%

CC(=O)OC(C)[C@@H](NC(=O)[C@@H](CC(C)C)N(C)C(=O)[C@@H]1CCCN1C(=O)C(C)O)C(=O)OCc1ccccc1 (stereo partly specified) (H-[ξLac]P[dNMeL][dThr(3ξ)](Ac)-OBn)
inactive: [1] 8.75% | [2] 24.4% | [3] -16.8% | [4] 8.2% | [5] -30.4% | [6] -37.3%

COC(=O)C(=O)c1c(C(=O)OC)nc2nnc(N)n2c1C1CC1
inactive: [1] -5.6% | [2] 11.8% | [3] 7.75% | [4] -17.9% | [5] -5.35% | [6] 4.25%

CCO/C=C(\C(=O)OC)S(=O)(=O)c1ccc(C)cc1
inactive: [1] -18.5% | [2] 3.1% | [3] 2.35% | [4] 1.7% | [5] -9.1% | [6] -19.5%

c1ccc(C2CCOCO2)cc1 (stereo unspecified)
inactive: [1] 14.4% | [2] 15.7% | [3] 15.8% | [4] 12.2% | [5] 5.7% | [6] 24.2%

O=C1C(c2[nH]c3ccc(F)cc3c2O)=Nc2ccc(F)cc21
inactive: [1] 8.7% | [2] 10.9% | [3] 22.9% | [4] 9.4% | [5] 0% | [6] 19.1%

CN(C)N=Nc1ccc(C(=O)N/N=C/c2ccccc2[N+](=O)[O-])cc1
inactive: [1] -13.8% | [2] 1.2% | [3] -16.6% | [4] -18.2% | [5] -14.7% | [6] -40.8%

CCNC(=O)C1CCCN1C(=O)C(CCCN=C(N)N)NC(=O)C(CC(C)C)NC(=O)C(Cc1c[nH]c2ccccc12)NC(=O)C(Cc1ccc(O)cc1)NC(=O)C(CO)NC(=O)C(Cc1c[nH]c2ccccc12)NC(=O)C(Cc1cnc[nH]1)NC(=O)C1CCC(=O)N1 (stereo unspecified)
inactive: [1] -11.6% | [2] -10.6% | [3] -18.5% | [4] -21.6% | [5] 6.05% | [6] 10.2%

O=C(Cc1ccccc1CCO)NCCc1ccccc1
inactive: [1] 5.35% | [2] 1.55% | [3] -32.9% | [4] 24.8% | [5] -21.8% | [6] -14.9%

CN(C)CCSCC(=O)N1c2ccccc2Sc2ccc(Cl)cc21
inactive: [1] -5.25% | [2] -7.45% | [3] -2.9% | [4] 17.6% | [5] 7.95% | [6] -0.5%

CN(C)CCCNC(=O)N/N=C\c1cccc2ccccc12
inactive: [1] -2.9% | [2] -24% | [3] -17.4% | [4] 14.8% | [5] -4% | [6] -6.45%

COC12C=CC(CC1)C(C)(C)C2=O (stereo unspecified)
inactive: [1] 8.85% | [2] -4.7% | [3] -3.9% | [4] 3.2% | [5] -3.05% | [6] -0.55%

CC(=O)OCN(C)C=O
inactive: [1] 25.9% | [2] 11.3% | [3] 18.7% | [4] 14.5% | [5] 11.1% | [6] 19.6%

O=S(=O)(O)c1cc2nonc2c2ccccc12
inactive: [1] 2.75% | [2] -0.85% | [3] 12.9% | [4] 9.25% | [5] 0.9% | [6] -2.6%

CN(C)C(=O)c1cccc([N+](=O)[O-])c1
inactive: [1] 1% | [2] -3.5% | [3] -4.65% | [4] 2.65% | [5] 13.2% | [6] 31.9%

Cc1cc(Cc2ccc(NC(=O)N3CC3)c(C)c2)ccc1NC(=O)N1CC1
inactive: [1] -2.95% | [2] -8.25% | [3] -6.8% | [4] 0.25% | [5] 10.8% | [6] -18.9%

Cc1n[nH]c(=O)n1-c1cccnc1
inactive: [1] -0.7% | [2] 1.5% | [3] -9% | [4] -12.3% | [5] 3.55% | [6] 3.6%
